In the library only some 1.3% were active in any assay of this set; here they are far more common.
BJeLR viability: BJeLR cell viability loss; 0.17% of 300,000 active; AID 1554; inhibition, % (test concentration not listed); BJeLR (HRASV12) viability, CellTiter-Glo ATP luminescence, 48 h; in the data active = inhibition above about 50%; inconclusive = no clear call, values can overlap the other calls
PfHsp40 yeast: rescue of PfHsp40-mediated yeast toxicity; S. cerevisiae expressing PfHsp40, growth rescue, ATP luminescence; growth rescue, % at 12.5 µM; 0.68% of 340,000 active; in the data active = growth rescue above about 28%, passing the limit was not always enough; inconclusive = no clear call, values can overlap the other calls;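 also: yeast W303a lacking pdr1 and pdr3 grown in galactose medium; growth measured after three days at 30 °C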
Sa RN4220 lethal: S. aureus RN4220 growth inhibition. OD600, 16 h. inhibition, % (concentration not given with the values). 0.33% of 330,000 active. AID 1259311; in the data active = inhibition above about 85%;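 also: plate controls were untreated cells for no effect and reference antibiotic for full effect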
SARS 3CLpro inh: SARS-CoV 3CLpro protease inhibition; P0C6X7; recombinant SARS-CoV 3CLpro, quenched FRET peptide cleavage; inhibition, % at 6 µM; 0.14% of 290,000 active; in the data active = inhibition above about 12%
Sa ugtP lethal: compounds lethal to S. aureus RN4220 ugtP deletion mutant; OD600 growth, 16 h; growth inhibition, % (test concentration not listed); 0.54% of 330,000 active; AID 1259309; in the data active = growth inhibition above about 68%;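 also: plate controls were untreated wells for no effect and antibiotic for full effect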
Active calls of the source: *; ? = inconclusive; / = no result given.

SMILES	BJeLR viability	PfHsp40 yeast	Sa RN4220 lethal	SARS 3CLpro inh	Sa ugtP lethal
CC(=O)N(C)c1ccc(NC(=S)NC(=O)/C=C/c2ccco2)cc1	-5	0	1	2	47
CCCCOc1ccc(C(=O)OC2CC(C)N(C)CC2C)cc1 (stereo unspecified)	7	-1	5	-1	98*
CN1C/C(=C/c2ccsc2)C(=O)/C(=C/c2ccsc2)C1	5	3	0	-1	14
O=S(=O)(Nc1cccc2c1CCCC2)c1ccc(Cl)cc1	-3	42*	10	5	-10
COc1ccc(-c2oc3c(OC)c(OC)c(OC)c(O)c3c(=O)c2OC)cc1OC	-6	71*	7	2	-6
COc1ccccc1OCCNC(=O)c1ccc(Br)cc1	7	168*	5	2	6
Cn1cc(C(=O)N/N=C/C=C/c2ccccc2)ccc1=O	1	51*	/	5	/
COc1cccc(NC(=O)CN(C)C(=O)/C=C/c2cn(Cc3ccccc3)nc2-c2cccnc2)c1	-6	0	1	/	-1
CC1=CC(C)(C)N(S(=O)(=O)c2ccc(C)cc2)c2ccc(C)cc21	29	165*	2	3	80
Cc1ccc2nc(-c3cccc(NS(C)(=O)=O)c3)cc(-c3ccccc3)c2c1	-1	1	-4	4	94*
CSc1nc(Cl)c(Cc2ccc(OCC(C)C)cc2)c(N2CCOCC2)n1	-12	-1	-3	1	94*
CSc1nc2ccc(S(=O)(=O)NC3CCCCC3)cc2s1	-1	7	-10	8	-18
O=C(NCCO)N1c2ccccc2Sc2ccccc21	-3	1	5	1	6
CCN(CC)CCN(C(=O)CN1C(=O)CCC1=O)c1nc2cc3c(cc2s1)OCO3	4	1	1	-2	3
CC(C)CC(=O)NC(=S)Nc1ccc(S(=O)(=O)N2CCN(C)CC2)cc1	2	0	3	1	86*
Cc1occc1C(=O)n1cnc2ccccc21	-21	/	/	-7	/
O=C(Nc1ccc(S(=O)(=O)N2CCCC2)cc1)c1ccccc1	5	0	4	/	1
Cc1cc(OCC(O)CN2C(C)CCCC2C)ccc1C(C)C (stereo unspecified)	2	0	6	-1	23
O=C(O)c1ccccc1Nc1cc(Cl)c2nonc2c1[N+](=O)[O-]	7	0	4	3	3
O=c1ccsn1Cc1ccccc1	2	0	4	-2	88*
O=C(NNC(=O)c1ccc2ccccc2c1O)Nc1ccc(F)cc1	-10	2	-2	1	-7
COc1ccc(Cn2c(SCc3ccc(C)cc3)nc3cc(OC)c(OC)cc3c2=N)cc1Cl	5	1	100*	-3	99*
COc1ccc2[nH]c3c(C)c4ccncc4c(C)c3c2c1	101*	8	98*	-12	96*
Cc1cc(N2C(=O)C(O)=C(C(=O)c3ccco3)C2c2cccc(Cl)c2)no1 (stereo unspecified)	-7	1	96*	8	92*
C[C@@]12C(=O)Nc3ccc(Cl)cc3C(=O)N1C1c3cc(Cl)ccc3OCC1C2c1ccccc1 (stereo partly specified)	/	/	-6	/	-7
SMILES	BJeLR viability	PfHsp40 yeast	Sa RN4220 lethal	SARS 3CLpro inh	Sa ugtP lethal
CCN(CC)CCCN1CC(O)=C(c2nc3ccccc3s2)C1=N	-3	-1	-4	-2	-4
CC/C(=N/NC(=O)c1ccccc1O)c1c(C)[nH]n(-c2ccccc2)c1=O	4	399*	/	/	/
Cc1nnsc1C(=O)N/N=C/c1ccc2ccccc2c1O	61*	0	/	1	/
Cc1cccc(Nc2nnc(-c3ccc(C(=O)N4C[C@H]5C[C@H](C4)c4cccc(=O)n4C5)cc3)c3ccccc23)c1	-12	84*	4	-2	-4
CCOc1ccc(S(=O)(=O)n2cc(F)c(=O)[nH]c2=O)cc1	0	144*	18	-1	29
COc1ccc(N2CCN(C(=O)COC(=O)c3ccc(Cl)nc3)CC2)cc1	/	1	3	/	3
CC(=NNc1ccc([N+](=O)[O-])cn1)c1ccccc1	/	-1	3	/	12
Cc1ccc(CONC(=O)c2cccc([N+](=O)[O-])c2)cc1	/	0	0	/	2
FC(F)(F)c1nnc2c(Sc3ccccc3)nc3ccc(Cl)cc3n12	62*	0	6	4	10

Source: PubChem BioAssay
